# Reference: PubChem BioAssay (EPA / NIEHS)
# Several values for one entry are separate records, joined by “and”; a condition that tells them apart may be missing. Identical values can stand only once. Activity calls are given as the source filed them. The calls were made as follows: active = hit-call score of the fitted dose curve at least 0.9, where 1 is the maximum; inactive = score below 0.9.
# Assay: CCTE_Shafer_MEA_acute_burst_number: CCTE's Neural Acute Assay for Single-Electrode Bursts, Shafer Lab (AID 2284013)
# Description: CCTE_Shafer_MEA_acute assay is conducted using Axion Biosystems 48 well microelectrode array (MEA) plates and Maestro recording system. Each well of the MEA plate contains a grid of 16 microelectrodes embedded in the culture surface. Electrically active cells, such as neurons, can be cultured over the electrodes, and electrical activity in these cells can be recorded extracellularly. The spontaneous firing of neurons is captured from each electrode on a microsecond timescale providing both temporally and spatially precise data. […] The CCTE_Shafer_MEA_acute assay uses primary cultures of rat cortical neurons. As these cultures mature over time, neural networks develop functional activity and form cohesive networks in which electrical activity can be highly coordinated. Baseline 40-minute recordings are made on days post-plating 13 or 15, followed by a secondary 40-minute recording after chemical exposure.CCTE_Shafer_MEA_acute_burst_number is a component of the CCTE_Shafer_MEA_acute assay. It measures the total number of single-electrode bursts (temporally-clustered groups of action potential firing) during a recording in a microelectrode array (MEA) using Axion Biosystems Maestro 768 channel amplifier with the AxIS adaptive spike detector. The recordings before and after chemical treatment are used to calculate a percent change in the burst number in each well.Data from the assay component CCTE_Shafer_MEA_acute_burst_number was analyzed into 1 assay endpoint. This assay endpoint, CCTE_Shafer_MEA_acute_burst_number, was analyzed in the negative analysis fitting direction relative to DMSO as the negative control and baseline of activity. Using a type of functional reporter, gain or loss-of-signal activity can be used to understand electrical activity.
# Spontaneous activity in the cortical cultures was recorded using an Axion Biosystems Maestro 768 channel amplifier and Axion Integrated Studios (AxIS) v1.8 (or later) software. The amplifier recorded from all channels simultaneously (gain = 1200 x; sampling rate = 12.5 kHz/channel): raw signals were filtered with a Butterworth band-pass filter (300-5000 Hz), which filters out slower local field potentials leaving only fast potentials, i.e., "spikes", arising from extracellular currents associated with action potentials (Pine 2006; Wheeler and Nam 2011). On-line spike detection of filtered signals was conducted with the AxIS adaptive spike detector, using a threshold of 8x the root mean squared (rms) noise on each channel. Any electrodes with rms noise levels greater than 5 uV were grounded (e.g., no data were recorded). Once grounded, an electrode was grounded for the duration of the experiment. All recordings were conducted at 37 C. Wells were deemed usable if on the day of the exposure >/= 10 electrodes were active (defined as >/= 5 spikes/min). On DIV 13 or 15, a minimum of three wells from one cortical culture preparation were treated with each compound (0.03-40 uM). Prior to recording baseline activity, each mwMEA plate was placed in the Maestro at 37 C and allowed to sit for 20 min while firing rates stabilized. Baseline activity (40 min) was recorded before the addition of each compound. An additional 40 min of spontaneous activity was recorded in the presence of each compound. Changes in network parameters relative to baseline were assessed following compound treatment.
SMILES,outcome,AC50
CN(C)[C@@H]1C(=O)C(C(N)=O)=C(O)[C@@]2(O)C(=O)C3=C(O)c4c(O)cccc4[C@@](C)(O)[C@H]3[C@H](O)[C@@H]12,inactive,
O=[N+]([O-])c1cc(C(F)(F)F)c(Cl)c([N+](=O)[O-])c1Nc1ncc(C(F)(F)F)cc1Cl,,322 nM (active)
CCCOCC(=Nc1ccc(Cl)cc1C(F)(F)F)n1ccnc1,,686 nM (active)
CCOP(=S)(OCC)Oc1ccc2c(C)c(Cl)c(=O)oc2c1,,1940 nM (active)
Cc1ccn2nc(S(=O)(=O)Nc3c(F)cccc3F)nc2n1,inactive,
CON=C(C(=O)OC)c1ccccc1CON=C(C)c1cccc(C(F)(F)F)c1,,191 nM (active)
C[Si](Cn1cncn1)(c1ccc(F)cc1)c1ccc(F)cc1,,4300 nM (active)
CC(C)[C@H](C(=O)O[C@H](C#N)c1cccc(Oc2ccccc2)c1)c1ccc(Cl)cc1,,928 nM (active)
CN1COCN(Cc2cnc(Cl)s2)C1=N[N+](=O)[O-],inactive,
N#CSCSC#N,inactive,
COP(=O)(NC(C)=O)SC (centres undefined),inactive,
Nc1c(Cl)cc([N+](=O)[O-])cc1Cl,inactive,
CCOP(=O)(NC(C)C)Oc1ccc(SC)c(C)c1 (centres undefined),inactive,
C#CCC1=C(C)C(OC(=O)C2C(C=C(C)C)C2(C)C)CC1=O (centres undefined),,13300 nM (active)
CC1=NNC(=O)N(/N=C/c2cccnc2)C1,inactive,
CSC1=N[C@@](C)(c2ccccc2)C(=O)N1Nc1ccccc1,inactive,
O=C(O)c1cc(Oc2ccc(C(F)(F)F)cc2Cl)ccc1[N+](=O)[O-],inactive,

SMILES,outcome,AC50
C=C(C)[C@H]1Cc2c(ccc3c2O[C@@H]2COc4cc(OC)c(OC)cc4[C@@H]2C3=O)O1,inactive,
CC(=NC#N)N(C)Cc1ccc(Cl)nc1,inactive,
CCc1cccc(C)c1N(C(=O)CCl)C(C)COC (centres undefined),,14800 nM (active)
CC[C@H](C)[C@H]1O[C@]2(C=C[C@@H]1C)C[C@@H]1C[C@@H](C/C=C(\C)[C@@H](O[C@H]3C[C@H](OC)[C@@H](O[C@H]4C[C@H](OC)[C@@H](NC)[C@H](C)O4)[C@H](C)O3)[C@@H](C)/C=C/C=C3\CO[C@@H]4[C@H](O)C(C)=C[C@@H](C(=O)O1)[C@]34O)O2,,7.43 nM (active) and 28.2 nM (active)
CCOP(=S)(OCC)SCCSCC,inactive,
CNC(=O)ON=C(SC)C(=O)N(C)C,inactive,
COc1cc(OC)nc(Sc2cccc(Cl)c2C(=O)O)n1,inactive,
CCc1cnc(C2=NC(C)(C(C)C)C(=O)N2)c(C(=O)O)c1 (centres undefined),inactive,
CN(C)NC(=O)CCC(=O)O,inactive,
CC(COc1ccc(Oc2ccccc2)cc1)Oc1ccccn1 (centres undefined),inactive,
CC(C)=CC1C(C(=O)OCN2C(=O)C3=C(CCCC3)C2=O)C1(C)C (centres undefined),inactive,
CCOC(=O)CC(SP(=O)(OC)OC)C(=O)OCC (centres undefined),inactive,
CCOP(=S)(Oc1cnc(C(C)(C)C)nc1)OC(C)C (centres undefined),inactive,
COP(=O)(OC)C(O)C(Cl)(Cl)Cl (centres undefined),inactive,
C[N+]1(C)CCCCC1,inactive,
FC(F)C(F)(F)OCC(Cn1cncn1)c1ccc(Cl)cc1Cl (centres undefined),inactive,
CC(C)N(C(=O)SCC(Cl)=C(Cl)Cl)C(C)C,inactive,
